Targets with a hit are over-represented here; the source holds about 7,900 in all. About 0.6% of all pairs of compound and target were hits.
Experiments:
Test in all cases: log2 fold change, soluble protein after heating vs DMSO (PISA); higher = thermal stabilisation; K562 cells, 10 uM, 30 min; active = over 0.2 and 3.5 SD of the protein, either way, in both replicates (recomputed)
saracatinib = compound: CN1CCN(CCOc2cc(OC3CCOCC3)c3c(Nc4c(Cl)ccc5c4OCO5)ncnc3c2)CC1 [saracatinib]
In short: (§1)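 Soluble protein was defined as the supernatant after 21,000xg for 90 min. It came from K562 cells at 2×10^6 cells/mL given 10 μM compound for 30 min, heated in aliquots for 3 min across 48°C-58°C, pooled, and extracted in PBS with 0.5% NP-40 at 4°C, and was quantified by TMTpro 16plex LC-MS/MS with equalised channel sums. Thermal stability against control samples, from duplicates, is reported as log2 fold change.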

alvocidib = compound: CN1CC[C@H](c2c(O)cc(O)c3c(=O)cc(-c4ccccc4Cl)oc23)[C@H](O)C1 [alvocidib]
In short: as §1

defactinib = compound: CNC(=O)c1ccc(Nc2ncc(C(F)(F)F)c(NCc3nccnc3N(C)S(C)(=O)=O)n2)cc1 [defactinib]
In short: as §1

[1] = compound: CNc1nc(-c2ccc3c(N)n[nH]c3c2)cc(N2C[C@@H](C(=O)NC3CCCCC3)CC[C@H]2C)n1
In short: as §1

[2] = compound: COC(=O)[C@H](CCSC)NC(=O)C1=C(C=C(C=C1)NC[C@H](CS)N)C2=CC=CC=C2
In short: as §1

[3] = compound: COC1=CC=C(C=C1)CN2C=CC3=C2C=C(C=C3)C(=O)NO
In short: as §1

zotarolimus = compound: CO[C@H]1C[C@@H]2CC[C@@H](C)[C@@](O)(O2)C(=O)C(=O)N2CCCC[C@H]2C(=O)O[C@H]([C@H](C)C[C@@H]2CC[C@H](n3cnnn3)[C@H](OC)C2)CC(=O)[C@H](C)/C=C(\C)[C@@H](O)[C@@H](OC)C(=O)[C@H](C)C[C@H](C)/C=C/C=C/C=C/1C [zotarolimus]
In short: as §1

idasanutlin = compound: COc1cc(C(=O)O)ccc1NC(=O)[C@@H]1N[C@@H](CC(C)(C)C)[C@](C#N)(c2ccc(Cl)cc2F)[C@H]1c1cccc(Cl)c1F [idasanutlin]
In short: as §1

Tubastatin A = compound: CN1CCc2c(c3ccccc3n2Cc2ccc(C(=O)NO)cc2)C1 [Tubastatin A]
In short: as §1

[4] = compound: CNC(=O)C1=CC=CC=C1NC2=NC(=NC=C2Cl)NC3=C(C=C(C=C3)N4CCOCC4)OC
In short: as §1

rucaparib = compound: CNCc1ccc(-c2[nH]c3cc(F)cc4c3c2CCNC4=O)cc1 [rucaparib]
In short: as §1

encorafenib = compound: COC(=O)N[C@@H](C)CNc1nccc(-c2cn(C(C)C)nc2-c2cc(Cl)cc(NS(C)(=O)=O)c2F)n1 [encorafenib]
In short: as §1

pictilisib = compound: CS(=O)(=O)N1CCN(Cc2cc3nc(-c4cccc5[nH]ncc45)nc(N4CCOCC4)c3s2)CC1 [pictilisib]
In short: as §1

alisertib = compound: COc1cc(Nc2ncc3c(n2)-c2ccc(Cl)cc2C(c2c(F)cccc2OC)=NC3)ccc1C(=O)O [alisertib]
In short: as §1

gefitinib = compound: COc1cc2ncnc(Nc3ccc(F)c(Cl)c3)c2cc1OCCCN1CCOCC1 [gefitinib]
In short: as §1

[5] = compound: COc1cccc2cc(-c3nc([C@H]4CC[C@H](C(=O)O)CC4)n4ncnc(N)c34)[nH]c12
In short: as §1

sotrastaurin = compound: CN1CCN(c2nc(C3=C(c4c[nH]c5ccccc45)C(=O)NC3=O)c3ccccc3n2)CC1 [sotrastaurin]
In short: as §1

filanesib = compound: CON(C)C(=O)N1N=C(c2cc(F)ccc2F)S[C@@]1(CCCN)c1ccccc1 [filanesib]
In short: as §1

[6] = compound: COc1cc2nc(-c3cc(F)ccc3O)nc(N[C@@H]3CNC[C@H]3C(C)(C)O)c2cc1OC
In short: as §1

lapatinib = compound: CS(=O)(=O)CCNCc1ccc(-c2ccc3ncnc(Nc4ccc(OCc5cccc(F)c5)c(Cl)c4)c3c2)o1 [lapatinib]
In short: as §1

Measured: log2 fold change

DNAL1 (UniProt Q4LDG9)
inactive: saracatinib -0.081 | alvocidib -0.121 | defactinib -0.14 | [1] 0.062 | [2] -0.13 | [3] 0.009 | zotarolimus 0.024 | idasanutlin -0.098

FAM117B (UniProt Q6P1L5)
inactive: saracatinib -0.004 | alvocidib -0.117 | Tubastatin A 0.084 | [4] -0.035 | defactinib -0.494 | rucaparib -0.013 | [1] -0.223 | encorafenib -0.092 | [2] -0.341 | [3] 0.053 | zotarolimus 0.007 | idasanutlin -0.062 | pictilisib 0.208

FAM160A2 isoform 2 (UniProt Q8N612)
inactive: saracatinib -0.066 | alvocidib -0.016 | Tubastatin A -0.17 | defactinib -0.002 | rucaparib -0.085 | [1] -0.064 | encorafenib -0.168 | [2] 0.128 | [3] -0.082 | zotarolimus 0.067 | alisertib 0.031 | gefitinib 0.158 | [5] 0.103 | pictilisib -0.056

DCAF12 (UniProt Q5T6F0)
UniProt Q5T6F0, sequence (Q5T6F0 whole entry, looked up): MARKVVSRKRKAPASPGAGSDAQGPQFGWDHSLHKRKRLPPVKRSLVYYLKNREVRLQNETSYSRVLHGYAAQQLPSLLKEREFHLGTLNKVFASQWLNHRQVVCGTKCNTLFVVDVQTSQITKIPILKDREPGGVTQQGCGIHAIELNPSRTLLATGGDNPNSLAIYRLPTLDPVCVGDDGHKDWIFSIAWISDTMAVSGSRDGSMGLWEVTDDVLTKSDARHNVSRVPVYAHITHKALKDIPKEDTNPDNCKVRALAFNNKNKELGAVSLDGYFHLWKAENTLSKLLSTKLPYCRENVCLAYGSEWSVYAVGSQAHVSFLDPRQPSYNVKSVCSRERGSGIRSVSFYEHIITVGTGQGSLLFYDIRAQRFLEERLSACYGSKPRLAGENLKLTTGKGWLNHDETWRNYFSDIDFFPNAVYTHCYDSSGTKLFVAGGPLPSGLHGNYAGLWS
inactive: sotrastaurin 0.058 | rucaparib 0.199 | encorafenib 0.112 | filanesib -0.037 | alisertib 0.073 | [5] 0.036 | pictilisib 0.16

EEF1D isoform 3 (UniProt P29692)
UniProt P29692, sequence (P29692 whole entry, looked up): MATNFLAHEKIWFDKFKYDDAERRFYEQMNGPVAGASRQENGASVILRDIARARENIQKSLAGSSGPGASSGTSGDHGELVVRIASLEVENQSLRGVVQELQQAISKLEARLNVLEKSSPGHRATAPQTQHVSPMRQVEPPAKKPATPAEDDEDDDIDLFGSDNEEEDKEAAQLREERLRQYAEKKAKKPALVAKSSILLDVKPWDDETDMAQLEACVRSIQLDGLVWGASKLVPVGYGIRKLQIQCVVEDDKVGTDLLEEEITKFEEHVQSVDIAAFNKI
inactive: Tubastatin A 0.147 | [4] -0.03 | alisertib -0.067 | [5] -0.105

DERPC (UniProt P0CG12)
inactive: saracatinib -0.168 | [4] 0.08 | defactinib -0.153 | rucaparib -0.001 | [1] -0.071 | encorafenib -0.109 | [2] 0.063 | [3] -0.016 | alisertib 0.021 | gefitinib 0.099 | [5] 0.086 | pictilisib -0.107

ENTPD7 (UniProt Q9NQZ7)
inactive: saracatinib 0.155 | sotrastaurin 0.17 | Tubastatin A 0.064 | [4] -0.162 | rucaparib -0.078 | [1] 0.136 | encorafenib -0.26 | [3] -0.031 | filanesib -0.268 | alisertib -0.054 | [6] 0.06 | gefitinib -0.026 | [5] 0.03 | lapatinib 0.099

DHPS (UniProt M0R1T2)
inactive: sotrastaurin -0.06 | filanesib -0.057

CYP24A1 (UniProt Q07973)
inactive: saracatinib -0.144 | Tubastatin A 0.365 | [4] -0.075 | defactinib 0.394 | rucaparib 0.115 | [1] 0.078 | encorafenib 0.075 | [2] 0.016 | [3] 0.1 | idasanutlin 0.039 | alisertib -0.095 | [6] 0.091 | gefitinib -0.044 | [5] -0.306 | lapatinib 0.067 | pictilisib -0.059

DNM2 isoform 4 (UniProt P50570)
inactive: saracatinib -0.126 | sotrastaurin -0.024 | alvocidib -0.072 | [4] -0.088 | rucaparib -0.268 | [1] -0.235 | encorafenib 0.107 | [3] 0.455 | filanesib 0.021 | zotarolimus 0.273 | alisertib 0.316 | gefitinib -0.013 | [5] -0.272 | pictilisib -0.123

EDRF1 (UniProt Q3B7T1)
inactive: saracatinib 0.104 | sotrastaurin 0.012 | alvocidib -0.006 | [4] -0.111 | rucaparib 0.098 | [1] 0.07 | encorafenib 0.058 | filanesib 0.052 | alisertib -0.033 | [5] 0.044 | pictilisib 0.244
active: zotarolimus 0.419

DOLPP1 (UniProt Q86YN1)
UniProt Q86YN1, sequence (Q86YN1 whole entry, looked up): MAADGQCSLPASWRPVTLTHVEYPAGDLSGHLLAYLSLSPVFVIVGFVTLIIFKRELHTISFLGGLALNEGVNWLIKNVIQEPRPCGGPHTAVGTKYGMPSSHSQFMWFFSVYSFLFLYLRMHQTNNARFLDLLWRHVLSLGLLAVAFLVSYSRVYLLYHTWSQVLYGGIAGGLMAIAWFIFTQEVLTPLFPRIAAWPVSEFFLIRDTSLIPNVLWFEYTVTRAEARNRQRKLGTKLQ
inactive: alvocidib -0.059 | Tubastatin A -0.066 | [4] 0.012 | defactinib -0.134 | rucaparib 0.087 | encorafenib -0.057 | [2] 0.156 | [3] -0.05 | zotarolimus -0.003 | idasanutlin -0.043 | alisertib -0.022 | [6] 0.129 | gefitinib 0.013 | [5] 0.011 | lapatinib -0.07

EEF2K (UniProt O00418)
UniProt O00418, sequence (O00418 whole entry, looked up): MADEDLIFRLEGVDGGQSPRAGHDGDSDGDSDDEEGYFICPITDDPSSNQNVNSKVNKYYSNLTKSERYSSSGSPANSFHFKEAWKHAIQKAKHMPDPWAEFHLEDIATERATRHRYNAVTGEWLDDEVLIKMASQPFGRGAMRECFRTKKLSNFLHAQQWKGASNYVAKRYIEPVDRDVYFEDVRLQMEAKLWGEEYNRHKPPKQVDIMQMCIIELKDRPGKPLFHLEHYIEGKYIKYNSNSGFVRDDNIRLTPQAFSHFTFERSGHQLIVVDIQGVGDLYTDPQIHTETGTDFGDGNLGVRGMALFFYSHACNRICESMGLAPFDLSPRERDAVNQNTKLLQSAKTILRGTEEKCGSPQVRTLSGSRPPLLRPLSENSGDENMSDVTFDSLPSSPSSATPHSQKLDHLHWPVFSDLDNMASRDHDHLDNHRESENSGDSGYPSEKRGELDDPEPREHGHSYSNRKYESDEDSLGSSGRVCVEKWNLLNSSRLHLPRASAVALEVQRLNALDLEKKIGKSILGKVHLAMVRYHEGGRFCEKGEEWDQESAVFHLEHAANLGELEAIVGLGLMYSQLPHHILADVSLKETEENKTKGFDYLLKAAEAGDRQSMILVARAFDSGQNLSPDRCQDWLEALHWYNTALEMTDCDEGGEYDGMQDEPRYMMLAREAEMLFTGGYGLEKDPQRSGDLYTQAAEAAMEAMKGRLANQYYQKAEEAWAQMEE
active: [5] -0.896
inactive: alvocidib 0.194 | [4] 0.064 | defactinib -0.021 | rucaparib 0.1 | encorafenib -0.036 | [2] -0.266 | zotarolimus 0.021 | alisertib 0.031 | [6] -0.062 | lapatinib -0.017 | pictilisib -0.014

DCAF4 (UniProt Q8WV16)
inactive: saracatinib -0.097 | sotrastaurin 0.027 | rucaparib -0.346 | [1] 0.193 | encorafenib 0.103 | filanesib 0.018 | alisertib -0.076 | gefitinib -0.012 | [5] 0.005 | pictilisib 0.074

EPHB4 (UniProt P54760)
active: [5] -0.937
inactive: sotrastaurin -0.057 | filanesib 0.134 | alisertib -0.017 | [6] 0.395 | lapatinib 0.08

FAM135A (UniProt Q9P2D6)
UniProt Q9P2D6, sequence (Q9P2D6 whole entry, looked up): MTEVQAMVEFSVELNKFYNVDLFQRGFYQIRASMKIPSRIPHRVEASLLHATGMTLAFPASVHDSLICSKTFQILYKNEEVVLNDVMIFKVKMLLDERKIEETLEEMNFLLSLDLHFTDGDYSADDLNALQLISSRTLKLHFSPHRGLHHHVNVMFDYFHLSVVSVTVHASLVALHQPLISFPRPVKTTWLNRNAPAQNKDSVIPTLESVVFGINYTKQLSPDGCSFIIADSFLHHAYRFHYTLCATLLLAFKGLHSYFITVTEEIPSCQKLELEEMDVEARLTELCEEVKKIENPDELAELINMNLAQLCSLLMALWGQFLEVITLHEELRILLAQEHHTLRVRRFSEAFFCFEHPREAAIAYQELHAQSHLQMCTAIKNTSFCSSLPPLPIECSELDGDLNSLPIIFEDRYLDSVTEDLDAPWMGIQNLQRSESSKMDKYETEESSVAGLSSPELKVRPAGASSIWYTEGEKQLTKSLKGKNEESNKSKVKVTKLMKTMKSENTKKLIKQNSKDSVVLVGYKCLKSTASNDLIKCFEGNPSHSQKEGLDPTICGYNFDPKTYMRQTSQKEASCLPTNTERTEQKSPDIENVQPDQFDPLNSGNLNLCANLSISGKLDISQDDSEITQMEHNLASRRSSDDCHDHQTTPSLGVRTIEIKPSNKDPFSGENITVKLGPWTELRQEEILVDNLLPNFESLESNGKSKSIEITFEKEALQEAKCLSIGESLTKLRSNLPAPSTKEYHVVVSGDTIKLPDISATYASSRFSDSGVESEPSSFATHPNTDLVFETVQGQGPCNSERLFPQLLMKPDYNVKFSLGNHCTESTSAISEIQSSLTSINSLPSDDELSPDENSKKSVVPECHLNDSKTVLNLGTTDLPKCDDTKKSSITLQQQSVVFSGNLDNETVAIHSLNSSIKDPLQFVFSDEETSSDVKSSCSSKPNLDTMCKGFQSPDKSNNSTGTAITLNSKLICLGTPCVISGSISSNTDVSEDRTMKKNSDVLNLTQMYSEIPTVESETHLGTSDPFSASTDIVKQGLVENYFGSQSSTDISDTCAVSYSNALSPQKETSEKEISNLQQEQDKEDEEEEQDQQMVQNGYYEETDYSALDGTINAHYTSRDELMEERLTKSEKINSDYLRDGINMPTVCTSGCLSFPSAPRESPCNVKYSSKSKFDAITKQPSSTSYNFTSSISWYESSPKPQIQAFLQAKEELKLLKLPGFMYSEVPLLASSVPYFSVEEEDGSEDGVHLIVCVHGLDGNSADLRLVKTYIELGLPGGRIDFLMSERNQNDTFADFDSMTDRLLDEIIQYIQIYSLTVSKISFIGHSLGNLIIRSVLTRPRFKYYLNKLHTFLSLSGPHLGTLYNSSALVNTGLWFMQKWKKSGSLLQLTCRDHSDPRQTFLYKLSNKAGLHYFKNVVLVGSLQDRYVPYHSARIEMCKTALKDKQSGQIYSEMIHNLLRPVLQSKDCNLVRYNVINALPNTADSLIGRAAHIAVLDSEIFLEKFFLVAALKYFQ
inactive: sotrastaurin -0.192 | [4] 0.004 | defactinib -0.131 | [2] 0.003 | filanesib 0.13 | gefitinib 0.052

EID1 (UniProt Q9Y6B2)
inactive: sotrastaurin -0.049 | Tubastatin A 0.599 | [4] -0.111 | filanesib 0.119 | alisertib 0.024 | [6] 0.015 | gefitinib -0.031 | [5] -0.239 | lapatinib -0.097 | pictilisib 0.3

EHBP1 (UniProt Q8NDI1)
UniProt Q8NDI1, sequence (Q8NDI1 whole entry, looked up): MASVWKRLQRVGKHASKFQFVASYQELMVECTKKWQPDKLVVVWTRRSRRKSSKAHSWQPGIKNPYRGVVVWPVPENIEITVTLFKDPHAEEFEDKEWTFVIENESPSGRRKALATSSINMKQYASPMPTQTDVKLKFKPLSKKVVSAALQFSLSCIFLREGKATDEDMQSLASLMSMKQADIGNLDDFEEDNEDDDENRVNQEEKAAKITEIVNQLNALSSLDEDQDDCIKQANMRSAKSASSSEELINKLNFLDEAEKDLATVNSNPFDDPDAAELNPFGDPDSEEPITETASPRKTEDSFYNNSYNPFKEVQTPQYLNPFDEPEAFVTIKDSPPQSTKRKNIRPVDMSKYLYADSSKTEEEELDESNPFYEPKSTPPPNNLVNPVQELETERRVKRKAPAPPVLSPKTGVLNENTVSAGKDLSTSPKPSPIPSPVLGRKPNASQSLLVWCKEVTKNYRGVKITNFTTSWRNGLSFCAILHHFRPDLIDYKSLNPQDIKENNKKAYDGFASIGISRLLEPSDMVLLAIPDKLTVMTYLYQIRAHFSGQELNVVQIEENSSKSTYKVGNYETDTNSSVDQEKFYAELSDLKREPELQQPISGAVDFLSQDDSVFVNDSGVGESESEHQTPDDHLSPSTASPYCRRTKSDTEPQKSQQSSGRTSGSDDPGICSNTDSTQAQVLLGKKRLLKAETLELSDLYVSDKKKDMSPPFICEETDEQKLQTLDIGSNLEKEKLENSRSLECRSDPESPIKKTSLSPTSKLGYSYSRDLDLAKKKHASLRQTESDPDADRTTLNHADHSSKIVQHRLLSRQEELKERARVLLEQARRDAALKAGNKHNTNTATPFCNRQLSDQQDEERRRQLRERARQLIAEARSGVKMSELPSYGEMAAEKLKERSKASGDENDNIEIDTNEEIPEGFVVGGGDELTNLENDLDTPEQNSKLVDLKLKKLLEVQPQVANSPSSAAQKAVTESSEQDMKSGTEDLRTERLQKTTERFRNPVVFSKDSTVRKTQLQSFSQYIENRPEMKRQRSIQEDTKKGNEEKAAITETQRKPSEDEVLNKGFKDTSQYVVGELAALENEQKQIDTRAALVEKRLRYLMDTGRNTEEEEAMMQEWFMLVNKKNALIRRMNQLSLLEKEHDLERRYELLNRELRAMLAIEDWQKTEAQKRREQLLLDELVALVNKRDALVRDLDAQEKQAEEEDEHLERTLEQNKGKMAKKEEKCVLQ
inactive: alvocidib -0.085 | Tubastatin A 0.045 | rucaparib 0.135 | encorafenib -0.058 | zotarolimus -0.02 | idasanutlin 0.031 | alisertib 0.025 | [5] 0.086 | pictilisib 0.057

F2RL3 (UniProt Q96RI0)
inactive: saracatinib 0.04 | alvocidib 0.004 | Tubastatin A 0.082 | [4] -0.051 | defactinib 0.009 | [1] 0.005 | [2] 0.008 | zotarolimus -0.075 | idasanutlin -0.017 | [6] 0.017 | lapatinib 0.029

DDX46, A0A0C4DG89
inactive: alisertib -0.083 | gefitinib 0.261 | [5] 0.032

ERF (UniProt P50548)
UniProt P50548, sequence (P50548 whole entry, looked up): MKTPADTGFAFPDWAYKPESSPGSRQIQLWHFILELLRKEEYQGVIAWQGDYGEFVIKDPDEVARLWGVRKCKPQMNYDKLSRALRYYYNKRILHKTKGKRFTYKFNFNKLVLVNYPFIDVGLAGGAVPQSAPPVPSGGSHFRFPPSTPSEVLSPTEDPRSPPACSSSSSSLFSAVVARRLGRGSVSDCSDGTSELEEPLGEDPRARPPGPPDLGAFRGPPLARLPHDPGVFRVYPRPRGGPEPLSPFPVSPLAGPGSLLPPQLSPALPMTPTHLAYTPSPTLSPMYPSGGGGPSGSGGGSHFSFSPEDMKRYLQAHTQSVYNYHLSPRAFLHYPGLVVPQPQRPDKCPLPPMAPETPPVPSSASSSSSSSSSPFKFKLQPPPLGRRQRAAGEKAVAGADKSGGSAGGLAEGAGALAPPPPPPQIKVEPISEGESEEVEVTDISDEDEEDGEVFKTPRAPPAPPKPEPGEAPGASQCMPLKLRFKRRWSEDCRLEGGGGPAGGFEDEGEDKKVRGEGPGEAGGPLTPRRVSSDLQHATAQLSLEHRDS
inactive: sotrastaurin -0.058 | Tubastatin A 0.377 | [4] 0.069 | filanesib 0.328 | pictilisib 0.148

ELMO1 (UniProt Q92556)
inactive: saracatinib 0.051 | sotrastaurin 0.046 | [4] -0.074 | defactinib -0.045 | [1] 0.041 | [2] -0.222 | [3] -0.108 | filanesib 0.072 | alisertib 0.212 | gefitinib 0.017 | [5] 0.08

From the supplement of paper PMC10849652
